TbREL1 inh: TbREL1 inhibition, primary screen; P86926; TbREL1 RNA ligation, FRET fluorescence; inhibition, % at 9.66 µM; 89,000 compounds, 0.49% hits; AID 1117264;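 active means inhibition above the mean inhibition across all screened compounds plus 3 SD, cut at about 11% in these data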;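 further: 0% = plate median of test wells and 100% = NSC42067 control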
Target sequence (P86926 whole entry, looked up): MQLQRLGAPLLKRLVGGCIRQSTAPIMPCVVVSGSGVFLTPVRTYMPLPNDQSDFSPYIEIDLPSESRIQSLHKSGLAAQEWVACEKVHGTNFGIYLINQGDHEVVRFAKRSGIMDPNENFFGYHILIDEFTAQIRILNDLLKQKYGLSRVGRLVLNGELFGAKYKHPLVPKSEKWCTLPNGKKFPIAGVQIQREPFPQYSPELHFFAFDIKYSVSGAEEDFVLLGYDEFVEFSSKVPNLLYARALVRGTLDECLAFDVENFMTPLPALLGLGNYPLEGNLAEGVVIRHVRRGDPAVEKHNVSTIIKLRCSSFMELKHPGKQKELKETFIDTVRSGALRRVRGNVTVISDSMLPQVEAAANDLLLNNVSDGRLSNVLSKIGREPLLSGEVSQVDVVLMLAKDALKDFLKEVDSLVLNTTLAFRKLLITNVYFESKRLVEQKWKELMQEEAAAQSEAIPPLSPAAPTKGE
TbREL1 conf: TbREL1 inhibition, confirmation. AID 1117282. shares compounds with TbREL1 inh. inhibition, % at 9.66 µM. 390 compounds, 37% hits. TbREL1 RNA ligation, FRET fluorescence;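 active means mean inhibition across replicates above a set limit taken from the earlier primary screen, cut at about 11% in these data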;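 further: 0% = REL1 with substrate and DMSO and 100% = REL1 plus control inhibitor NSC42067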
The depositor's hits bear a star. Shown is part of a subset that was picked to be rich in hits.

SMILES	TbREL1 inh	others
O=C(Nc1ccc(F)cc1)OCc1cn(Cc2ccccc2F)nn1	-0.6
CCN(CC)C(=O)CNc1nnnn1-c1ccccc1	-0.8
O=C(Cn1nnc(-c2ccncc2)n1)Nc1ccc(Oc2ccccc2)cc1	1.2
Cc1cccc(Cn2cc(COC(=O)Nc3ccc(F)cc3)nn2)c1	15.5*	TbREL1 conf=-0.5
NC(=O)c1ccccc1OCc1nc2ccccc2s1	-5.8
C#CCNC(=O)C[C@H]1C(=O)N(CCCOC)C2=CCCC[C@@]21C(=O)OCC	0.3
O=C(NCC1CCCO1)C1C2C=CC3(CN(Cc4cccs4)C(=O)C13)O2 (stereo unspecified)	19.6*	TbREL1 conf=1.1
COc1ccc(-n2c(SCC(=O)Nc3ccc(OCc4ccccc4)cc3)nnc2-c2ccc(C)cc2)cc1	1.2
COC(=O)CSc1nnc(-c2ccc(NS(=O)(=O)c3ccc(C(C)(C)C)cc3)cc2)o1	5.5
CC(NCC(=O)Nc1ccccc1C(=O)NC1CC1)c1ccc(S(N)(=O)=O)cc1 (stereo unspecified)	16.6*	TbREL1 conf=6.1
Nn1c(SCC(=O)Nc2cccc(C(F)(F)F)c2)nncc1=O	5.3
CN(C)CCCn1c(SCC(=O)Nc2nccs2)nnc1-c1ccncc1	0.9
COC(=O)[C@]12C[C@H](CC(=O)N3CCN(C(=O)c4ccco4)CC3)C(=O)N(Cc3ccc4c(c3)OCO4)C1=C[C@H](C(C)C)O[C@@H]2C1CC1	1.6
COc1cccc(N2CCN(CC(=O)NCc3c(F)cccc3F)CC2)c1	-2.8
O=C(O)CN1C(=O)SC(Nc2ccc(Cl)cc2)C1=O (stereo unspecified)	11.1*	TbREL1 conf=5.7
CN(C)[C@H]1CCN(c2ccc3c(c2)O[C@@H]2CCN(C2)S3(=O)=O)C1	1.3
COc1ccc(OC)c(CN2C(=O)CN(S(C)(=O)=O)CC2(C)c2nnnn2C2CCCC2)c1 (stereo unspecified)	4.1
O=S(=O)(c1cc(C(F)(F)F)ccc1Cl)N1CCN(c2ncnc3ccccc23)CC1	-2.0
COc1cc(CN(CCN(C)C)Cc2ccccc2)ccc1OCc1ccccc1	16.0*	TbREL1 conf=12.0*
CCCCc1ccc2nc(NC(=O)c3ccc(Br)o3)sc2c1	2.2
CCCC[C@H]1C2CC(OC(=O)Nc3ccc(C#N)cc3)C(C2)[C@H]2CCCCN21 (stereo partly specified)	11.3*	TbREL1 conf=4.3
CC(=O)Nc1ccc(OCC(O)CNC2CCCC2)cc1 (stereo unspecified)	-0.1
Nc1cc(S(=O)(=O)O)cc([N+](=O)[O-])c1O	21.4*	TbREL1 conf=58.7*
COC(=O)C1CN(CCc2ccccc2)CCS(=O)(=O)N1Cc1ccccc1F (stereo unspecified)	-4.6
ON=C(c1ccccc1)c1ccc2c3c(cccc13)CC2	11.5*	TbREL1 conf=2.8
SMILES	TbREL1 inh	others
Cc1ccccc1NC(=O)c1ccccn1	1.0
Cc1ccc(-n2c(SCC(=O)Nc3ccc(Oc4ccccc4)cc3)nnc2-c2cccc(C)c2)cc1	3.5
COC(=O)C1=C(C)N(Cc2ccccc2C(F)(F)F)C(=NCc2ccccc2)NC1c1ccc(Cl)cc1 (stereo unspecified)	14.2*	TbREL1 conf=15.6*
COC(=O)[C@]12CCCCC=C1N(Cc1ccc(OC)cc1)C(=O)[C@@H]2CC(=O)NCc1ccc(OC)c(OC)c1	-8.8
CCCOc1ccc(F)cc1-c1cc(C(=O)NC(C)C)[nH]n1	2.6
CCCCN1CCN(C(=O)c2ccc(CNC(=O)c3cccc(Br)c3)cc2)CC1	-3.1
COCCCNCCCCOc1c(Cl)cc(C)cc1Br	11.8*	TbREL1 conf=8.2
C=C1CCC2C(C)(C)CCC[C@]2(C)[C@H]1CC1=C(O)C(=O)C(CO)=CC1=O (stereo partly specified)	-2.1
COC(=O)c1ccc(Cn2ccc3ccc(-c4ccc5ccn(C(=O)c6ccccc6)c5c4)cc32)cc1	1.8
CC(C)c1ccc(CNCc2ccccc2)cc1	1.9
COc1cccc(C(=O)N2CCn3c2nc2ccccc23)c1	11.7*	TbREL1 conf=6.7
COc1ccc(OCC(O)Cn2c(=N)n(Cc3ccccc3)c3ccccc32)cc1 (stereo unspecified)	9.9
Cc1cc(C)c2sc(N(CCN(C)C)C(=O)c3c(F)cccc3F)nc2c1	1.8
CCOc1ccc(NC(=O)CSc2nncc(=O)n2N)cc1	11.2*	TbREL1 conf=1.1
CCCC1CCC2(CC1)CCC2OC(=O)Nc1ccccc1OC (stereo unspecified)	0.7
CCc1c2c3n4c1CCC[C@@H]4C[C@@H]3O[Si](C(C)C)(C(C)C)OC(C)C2=O (stereo partly specified)	0.6
COc1ccc(-c2nnc(SCC(=O)NN=C(C)c3cccc4ccccc34)n2-c2ccccc2)cc1	-0.4
O=C(Nc1ccccc1)Nc1c(-c2ccccc2)nc2ncccn12	-1.4
COC(=O)[C@@]12CCCCC3=C1N(CCC3)C(=O)[C@H]2CC(=O)NCCC(C)C	-4.9
Oc1ccc(Cc2ccccc2)c2cccnc12	-3.3
CN(C(=O)c1ccccc1C(=O)OCC(=O)c1ccc(F)cc1)c1ccccc1	-0.5
Nc1ccc(C(=O)O)cc1[N+](=O)[O-]	-0.4
Cc1ccc(NC(=O)C2CCN(c3nnc(-n4cccc4)s3)CC2)c(C)c1	3.1
CSc1ccccc1NC(=O)CCc1ccccc1	-3.0
COc1ccc(N2CCN(CCCNC(=O)CCc3cccc(F)c3)CC2)cc1	-5.9
Cc1cc(C)n2c(SCCN3C(=O)c4ccccc4C3=O)nnc2n1	-0.1
C[C@H]1[C@@H](N(C)Cc2ccccc2)CC[C@@]23CCCN2C(=O)CCC[C@@H]13	1.5
CCOC(=O)CNC(=O)CSc1nnc(-c2cccs2)o1	1.1
Cc1cccc(C(=O)N[C@H]2CC[C@@]34CCCN3C(=O)CCC[C@H]4[C@H]2C)c1	4.5

Screens from PubChem BioAssay.
